Hits are enriched below; roughly 11% of the tested compounds scored in any of these assays.
Sm TGR block – blocks Schistosoma mansoni thioredoxin glutathione reductase. purified TGR, DTNB reduction, TNB absorbance 405 nm. Potency, µM (titrated, usually from 114 µM), for inactives: at the highest dose activity change, negative = inhibition, actives largely listed as inhibitors. hit rate 3% among 360,000; also: % is scaled to controls: 0 for no effect and ±100 for the full control effect; nearly all actives have a fitted effect of over 60% in size
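Kinetic colorimetric format: TGR-catalysed, NADPH-driven DTNB reduction monitored via TNB absorbance. Enzyme dispensed at 20 nM; compound exposure 15 min at room temperature before reaction start.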
AMA1 RON2 block – inhibitors of Plasmodium falciparum AMA1-RON2 interaction | AlphaScreen AMA1-biotinylated RON2 peptide binding | Potency, µM (highest dose often 58.2 µM), inactives show at the top dose activity change, negative = inhibition, most hits filed as inhibitors | hit rate 0.2% among 360,000 | AID 720542;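 also: 0% = vehicle wells and -100% = peptide control; nearly all actives have a fitted effect of over 45% in size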
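AMA1 (3D7) with his tag at 25 nM final met compounds first, then biotinylated RON2 peptide at 25 nM; detection used donor plus acceptor beads, 10 µg/mL apiece, read by AlphaScreen after 30 min at room temperature.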
NS1 function inh – inhibitors of influenza NS1 protein function; Potency, µM (top dose mostly 46.1 µM), for inactives: top-dose activity, positive = more growth; AID 2326; hit rate 0.4% among 270,000; calls by dose curve; also: actives are rising curves; nearly all actives have a fitted effect of over 50% in size
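Read-out: OD600 growth recovery of NS1-expressing budding yeast. Cells grown overnight at 30C in -URA glucose medium, washed, resuspended and diluted 1:100 in 2% galactose assay medium, pH 6.0. Same strain lacking NS1 served as positive control.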
Pf growth 48h – inhibits P. falciparum growth in the first generation, 48 h. P. falciparum luciferase growth in erythrocytes, 48 h. Potency, µM (titrated, usually from 28.7 µM), for the others: top-dose activity change, negative = inhibition, hits mostly inhibitors. hit rate 5.9% among 310,000. AID 504832; also: % is scaled to controls: 0 for no effect and ±100 for the full control effect
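Firefly luciferase activity from engineered P. falciparum reports growth; inhibitors lower the luminescent signal. Cultures contained 2% hematocrit erythrocytes at 0.1% final parasitemia.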
Pf growth 96h – P. falciparum growth inhibition at 96 hours. AID 504834. hit rate 6.9% among 320,000. P. falciparum luciferase reporter growth, 96 h. Potency, µM (doses to about 28.7 µM), for the others: at the top dose activity change, negative = inhibition, usual class: inhibitors; also: % is scaled to controls: 0 for no effect and ±100 for the full control effect
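Cell-based qHTS: luciferase-tagged P. falciparum in erythrocytes (2% hematocrit, 0.05% parasitemia final) incubated with compounds for 96 hours, 37 C, 5% CO2; luciferase detection reagent then added and luminescence measured.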
* = called active by the depositor; i = inactive; u = inconclusive; x = no result shown; [ ] = dose if it differs, or a comment. Unless noted, calls follow the shape of the dose curve; as a rule, active = well fitted curve in the direction sought with a large enough effect; inconclusive = small, poorly fitted or top-dose-only effect, or another doubt; inactive = no such curve, though single readings can be large; an effect the other way counts as inactive or inconclusive. Potency is read from the fitted curve at half-maximal effect.

SMILES	Sm TGR block	AMA1 RON2 block	NS1 function inh	Pf growth 48h	Pf growth 96h
CCOc1ccc2c(c1)C(C)=CC(C)(C)N2C(=O)Nc1ccccc1F	-26%	1%	-10%	-2%	9.3µM*
COc1ccc(C(C)=O)cc1COC(=O)c1cnc(Cl)c(Cl)c1	1.4µM*	27%	-1%	-7%	-7%
Cc1nn2c(NCCCn3ccnc3)cc(C(C)C)nc2c1-c1ccccc1	8%	1%	-3%	2.1µM*	8.3µM*
N=c1c2c(-c3ccccc3)c(-c3ccccc3)n(Cc3ccco3)c2ncn1Cc1ccccc1	-3%	9%	1%	x	2.6µM*
Cc1cccc(NC(=O)c2cc(Cl)nc3ccccc23)n1	16%	-17%	-7%	u	u
Cc1ccc2nc3c(cc(C(=O)NCc4ccco4)c(=N)n3Cc3ccco3)c(=O)n2c1	-10%[57.1 µM]	0%	-4%	1.7µM*	-1%
CC1=C(C(=O)Nc2ccccc2C)C(c2ccncc2)n2nc(SCc3ccccc3)nc2N1 (centres undefined)	2%	x	x	x	x
Cc1ccc2nc(CCl)[n+]([O-])c(-c3ccccc3)c2c1	4.5µM*	-17%	0%	14%	u
CC(C)(OC(=O)c1ccc(C#N)cc1)c1cc2ccccc2c(=O)o1	1%	19%	x	17%	24%
CCC(=C(c1ccc(OC)cc1)c1ccc(OC)cc1)c1cn(CC(O)CN2CCN(C)CC2)c2ccccc12 (centres undefined)	-4%	u	17%	9.3µM*	x
CN(C)c1ccc(N=Nc2ccccc2C(=O)OCC(=O)N2CCCCCC2)cc1	0%	18µM*	-19%	-2%	0%
O=C(CCc1ccccn1)N1CCCC(N2CCN(c3ccc(F)cc3)CC2)C1 (centres undefined)	-29%	2%	3%	u	16%
CC(C)c1ccc(NC2CCCN(C(=O)c3cscn3)C2)cc1 (centres undefined)	8%	-3%	-7%	-3%	u
COc1ccc(C(C)=O)cc1COC(=O)c1ccc(C)c(S(=O)(=O)N2CCOCC2)c1	3.5µM*	-21%	x	9.3µM*	9.3µM*
C(=Nc1ccc2c(c1)Cc1ccccc1-2)c1ccccn1	x	x	-1%	x	x
O=C(NCCF)C1Nc2ccc(OC(F)(F)F)cc2C2C=CCC12 (centres undefined)	x	-2%	x	x	x
CNC(=O)Cn1c(=O)c2cccn2c2ccc(F)cc21	-1%	x	x	x	x
CCCCOC(=O)c1[nH]c2c(c1C)C(=O)CC(c1cc(OC)c(OC)c(OC)c1)C2 (centres undefined)	3%	-10%	-8%	2.9µM*	-21%
CC(C)CCNC(=O)c1ccc(Cn2c(=O)c3cccn3c3cccnc32)cc1	2%	x	x	x	x
O=C(Cn1nnc2ccccc2c1=O)NC1CCCCC1	-4%	12%	5%	52%	15%
COc1ccc2[nH]c3c(c2c1)CCN1C(=O)C(CC(=O)NCc2ccco2)C[C@H](C(=O)N2CCOCC2)[C@@]31C (some centres undefined)	x	-2%	x	x	x
CCn1c(SCc2nc3ccccc3nc2C)nnc1-c1cccs1	6%	21%	-20%	10µM*	-4%
COc1cccc(NC(=O)CCS(=O)(=O)c2ccc3c(c2)oc(=O)n3C)c1	-16%	-1%	2%	7%	u
CCCCn1cc(S(=O)(=O)c2ccc(OC)cc2)c(=O)c2cc(F)c(N3CCOCC3)cc21	-1%	x	x	x	x
C/C(=N\NC(=O)c1nnn(-c2nonc2N)c1-c1ccc2c(c1)OCO2)c1ccc(C)cc1	6%	-11%	21%	u	13µM*
SMILES	Sm TGR block	AMA1 RON2 block	NS1 function inh	Pf growth 48h	Pf growth 96h
COc1ccc(N2CCN(C(=O)CCc3ccccc3OC)CC2)cc1	-13%	-10%	-8%	x	-14%
CCCC(=O)c1ccc(OC(=O)c2c(-c3ccccc3Cl)noc2C)cc1	1%	x	x	x	x
COc1cc(-c2nc3n(c(=O)c2C#N)CCS3)cc(OC)c1OC	1%	7%	12%	u	0.66µM*
CCCOP(=O)(OCCC)C(Nc1cccc(C(F)(F)F)c1)c1ccc(C)cc1 (centres undefined)	-25%	-7%	-7%	u	12µM*
COc1cccc(-c2cn3c(n2)sc2cc(C(=O)NCCc4ccccc4)ccc23)c1	-27%	x	x	x	x
O=C(O)c1cccc(N2C(=O)C3CC=CCC3C2=O)c1 (centres undefined)	-2%	-7%	1%	2%	i
CC(C)(C)c1cccc(Cn2nnc3ccccc32)c1O	-4%	10%	x	9.3µM*	u
N=c1c(C(=O)NCc2ccccc2)cc2c(=O)n3ccccc3nc2n1Cc1ccco1	0%	7%	0%	x	0%
COc1cccc(NC(=O)CSc2nc3c(sc4ccccc43)c(=O)n2CCCN2CCCC2)c1	-3%	23%	25%	10µM*	20%
CC(C)C(=O)N1CCC1(C)C(=O)NS(=O)(=O)c1cccs1 (centres undefined)	x	7%	x	x	x
Cc1cnc(C(=O)N2CCc3c([nH]c4ccccc34)C2c2ccc(F)cc2)cn1 (centres undefined)	7%	-28%	-2%	5.2µM*	u
COc1ccc(C(C)=O)cc1COC(=O)c1ccc2c(c1)OCO2	u	1%	3%	7%	u
COc1ccc(COC(=O)c2[nH]c3c(c2C)C(=O)CC(c2ccc(OC)c(OC)c2)C3)cc1 (centres undefined)	-31%	x	x	x	x
COc1cccc(CNC(=O)CN(C)S(=O)(=O)c2ccc(Br)s2)c1	-4%	41%	-2%	-4%	-24%
CCOC(=O)Cn1c(=O)oc2cc(S(=O)(=O)Nc3cc(OCC)ccc3OCC)ccc21	1%	-8%	-31%	u	1.5µM*
Cc1ccccc1-c1nc(P(=O)(c2ccccc2)c2ccccc2)c(N2CCOCC2)o1	-17%	-15%	5%	15µM*	u
CCC1CCC(C(=O)NNC(=O)c2cc(-c3ccco3)[nH]n2)CC1 (centres undefined)	22µM*	59%	x	-8%	-28%
CCOC(=O)c1cc(CC)sc1NC(=O)c1cc(OCC)c(OCC)c(OCC)c1	-16%	-6%	29%	8.3µM*	5.9µM*
COc1ccc(S(=O)(=O)N=C2C=C(C)C(=O)C(C)=C2)cc1	32µM*	-2%	3%	u	u
CC1CCCCN1S(=O)(=O)c1cccc2nonc12 (centres undefined)	5%	10%	6%	-14%	u
Cc1ccc(C(=O)Cn2c3[n+](c4ccccc42)CC(O)CS3)cc1 (centres undefined)	8%	-4%	4%	u	10%
CCOC(=O)CSc1ccc(S(=O)(=O)N2CCC(C)CC2)cc1[N+](=O)[O-]	-3%	-3%	-6%	-6%	274%
COc1ccc(C(C)=O)cc1COC(=O)c1ccc(S(=O)(=O)N(C)C)cc1	2.5µM*	6%	x	-27%	u
CCOC(=O)c1cnc2c(Cl)cc(Cl)cc2c1NCCCN1CCOCC1	13µM*	7%	-1%	u	0%
